{"source": "the supplement of paper PMC7261846", "note": "Structures can show the parent of a compound that is named as a salt. ± gives the uncertainty stated by the source."}
{"system": "Candida albicans SNY425 biofilm", "experiment": "biofilm OD600 with compound plus antifungal (OD600 (absorbance)); higher = more biofilm remaining", "settings": "assay detail: disruption of 24-h mature biofilm (compound + antifungal for a second 24 h)"}
{"smiles": "O=C[C@@H]1CCCN1C(=O)[C@@H]1CCCN1C(=O)OCc1ccccc1", "note": "[Z-Prolyl-prolinal] + OC(Cn1cncn1)(Cn1cncn1)c1ccc(F)cc1F [fluconazole] (first compound 12.5 µM)", "biofilm OD600": "0.247 ± 0.013"}
{"smiles": "O=C(O)CNC(=O)C(CS)Cc1ccccc1", "note": "(racemic) [DL-Thiorphan] + CC[C@H](C)C[C@H](C)CCCCCCCCC(=O)N[C@H]1C[C@@H](O)[C@@H](NCCN)NC(=O)[C@@H]2[C@@H](O)CCN2C(=O)[C@H]([C@H](O)CCN)NC(=O)[C@H]([C@H](O)[C@@H](O)c2ccc(O)cc2)NC(=O)[C@@H]2C[C@@H](O)CN2C(=O)[C@H]([C@@H](C)O)NC1=O [caspofungin] (first compound 12.5 µM)", "biofilm OD600": "0.262 ± 0.013"}
{"smiles": "N[C@H](C(=O)O)[C@@H]1CC(Cl)=NO1", "note": "[Acivicin] + C[C@@H]1[C@H](O)[C@@H](C)/C=C/C=C/C=C/C=C/C=C/C=C/C=C/[C@H](O[C@@H]2O[C@H](C)[C@@H](O)[C@H](N)[C@@H]2O)C[C@@H]2O[C@](O)(C[C@@H](O)C[C@@H](O)[C@H](O)CC[C@@H](O)C[C@@H](O)CC(=O)O[C@H]1C)C[C@H](O)[C@H]2C(=O)O [amphotericin B] (first compound 4 µM)", "biofilm OD600": "0.31 ± 0.0054"}
{"smiles": "O=C(NCCCCN1CCOCC1)c1cc2ccccc2o1", "note": "+ OC(Cn1cncn1)(Cn1cncn1)c1ccc(F)cc1F [fluconazole] (first compound 12.5 µM)", "biofilm OD600": "0.258 ± 0.0098"}
{"system": "Candida albicans SNY425 biofilm", "experiment": "biofilm OD600 with compound plus antifungal (OD600 (absorbance)); higher = more biofilm remaining", "settings": "assay detail: sustained inhibition (compound + antifungal during 90-min adherence and 24-h growth)"}
{"smiles": "CC(C)c1nc(CN(C)C(=O)N[C@H](C(=O)N[C@@H](Cc2ccccc2)C[C@H](O)[C@H](Cc2ccccc2)NC(=O)OCc2cncs2)C(C)C)cs1", "note": "[ritonavir] + OC(Cn1cncn1)(Cn1cncn1)c1ccc(F)cc1F [fluconazole] (first compound 12.5 µM)", "biofilm OD600": "0.168 ± 0.014"}
{"smiles": "CCC(C)[C@H](NS(=O)(=O)c1cccc2ccccc12)C(=O)N[C@H](C=O)Cc1c[nH]c2ccccc12", "note": "(some centres not stated) + CC[C@H](C)C[C@H](C)CCCCCCCCC(=O)N[C@H]1C[C@@H](O)[C@@H](NCCN)NC(=O)[C@@H]2[C@@H](O)CCN2C(=O)[C@H]([C@H](O)CCN)NC(=O)[C@H]([C@H](O)[C@@H](O)c2ccc(O)cc2)NC(=O)[C@@H]2C[C@@H](O)CN2C(=O)[C@H]([C@@H](C)O)NC1=O [caspofungin] (first compound 12.5 µM)", "biofilm OD600": "0.18 ± 0.0089"}
{"smiles": "N[C@H](C(=O)O)[C@@H]1CC(Cl)=NO1", "note": "[Acivicin] + OC(Cn1cncn1)(Cn1cncn1)c1ccc(F)cc1F [fluconazole] (first compound 4 µM)", "biofilm OD600": "0.123 ± 0.0055"}
{"smiles": "C[C@]1(Cn2ccnn2)[C@H](C(=O)O)N2C(=O)C[C@H]2S1(=O)=O", "note": "[Tazobactam] + C[C@@H]1[C@H](O)[C@@H](C)/C=C/C=C/C=C/C=C/C=C/C=C/C=C/[C@H](O[C@@H]2O[C@H](C)[C@@H](O)[C@H](N)[C@@H]2O)C[C@@H]2O[C@](O)(C[C@@H](O)C[C@@H](O)[C@H](O)CC[C@@H](O)C[C@@H](O)CC(=O)O[C@H]1C)C[C@H](O)[C@H]2C(=O)O [amphotericin B] (first compound 12.5 µM)", "biofilm OD600": "0.193 ± 0.0071"}
{"smiles": "CCC(C)[C@H](NS(=O)(=O)c1cccc2ccccc12)C(=O)N[C@H](C=O)Cc1c[nH]c2ccccc12", "note": "(some centres not stated) + C[C@@H]1[C@H](O)[C@@H](C)/C=C/C=C/C=C/C=C/C=C/C=C/C=C/[C@H](O[C@@H]2O[C@H](C)[C@@H](O)[C@H](N)[C@@H]2O)C[C@@H]2O[C@](O)(C[C@@H](O)C[C@@H](O)[C@H](O)CC[C@@H](O)C[C@@H](O)CC(=O)O[C@H]1C)C[C@H](O)[C@H]2C(=O)O [amphotericin B] (first compound 12.5 µM)", "biofilm OD600": "0.188 ± 0.0088"}
{"smiles": "NCCCC[C@H](N[C@@H](CCc1ccccc1)C(=O)O)C(=O)N1CCC[C@H]1C(=O)O", "note": "[Lisinopril] + C[C@@H]1[C@H](O)[C@@H](C)/C=C/C=C/C=C/C=C/C=C/C=C/C=C/[C@H](O[C@@H]2O[C@H](C)[C@@H](O)[C@H](N)[C@@H]2O)C[C@@H]2O[C@](O)(C[C@@H](O)C[C@@H](O)[C@H](O)CC[C@@H](O)C[C@@H](O)CC(=O)O[C@H]1C)C[C@H](O)[C@H]2C(=O)O [amphotericin B] (first compound 12.5 µM)", "biofilm OD600": "0.173 ± 0.014"}
{"smiles": "NC(N)=NCCC[C@H](NC(=O)[C@@H]1CCCN1C(=O)[C@H](N)Cc1ccccc1)C(=O)CCl", "note": "+ OC(Cn1cncn1)(Cn1cncn1)c1ccc(F)cc1F [fluconazole] (first compound 12.5 µM)", "biofilm OD600": "0.159 ± 0.011"}
{"smiles": "N=C(N)Nc1ccc(C(=O)Oc2ccc3cc(C(=N)N)ccc3c2)cc1", "note": "[Nafamostat mesylate] + CC[C@H](C)C[C@H](C)CCCCCCCCC(=O)N[C@H]1C[C@@H](O)[C@@H](NCCN)NC(=O)[C@@H]2[C@@H](O)CCN2C(=O)[C@H]([C@H](O)CCN)NC(=O)[C@H]([C@H](O)[C@@H](O)c2ccc(O)cc2)NC(=O)[C@@H]2C[C@@H](O)CN2C(=O)[C@H]([C@@H](C)O)NC1=O [caspofungin] (first compound 12.5 µM)", "biofilm OD600": "0.162 ± 0.012"}
{"smiles": "CC(C)c1nc(CN(C)C(=O)N[C@H](C(=O)N[C@@H](Cc2ccccc2)C[C@H](O)[C@H](Cc2ccccc2)NC(=O)OCc2cncs2)C(C)C)cs1", "note": "[ritonavir] + CC[C@H](C)C[C@H](C)CCCCCCCCC(=O)N[C@H]1C[C@@H](O)[C@@H](NCCN)NC(=O)[C@@H]2[C@@H](O)CCN2C(=O)[C@H]([C@H](O)CCN)NC(=O)[C@H]([C@H](O)[C@@H](O)c2ccc(O)cc2)NC(=O)[C@@H]2C[C@@H](O)CN2C(=O)[C@H]([C@@H](C)O)NC1=O [caspofungin] (first compound 12.5 µM)", "biofilm OD600": "0.12 ± 0.009"}
{"smiles": "Cc1ccc(S(=O)(=O)N[C@@H](Cc2ccccc2)C(=O)CCl)cc1", "note": "+ CC[C@H](C)C[C@H](C)CCCCCCCCC(=O)N[C@H]1C[C@@H](O)[C@@H](NCCN)NC(=O)[C@@H]2[C@@H](O)CCN2C(=O)[C@H]([C@H](O)CCN)NC(=O)[C@H]([C@H](O)[C@@H](O)c2ccc(O)cc2)NC(=O)[C@@H]2C[C@@H](O)CN2C(=O)[C@H]([C@@H](C)O)NC1=O [caspofungin] (first compound 4 µM)", "biofilm OD600": "0.152 ± 0.013"}
{"smiles": "CC(C)C[C@H](NP(=O)(O)O[C@@H]1O[C@@H](C)[C@H](O)[C@@H](O)[C@H]1O)C(=O)N[C@@H](Cc1c[nH]c2ccccc12)C(=O)O", "note": "[Phosphoramidon] + OC(Cn1cncn1)(Cn1cncn1)c1ccc(F)cc1F [fluconazole] (first compound 12.5 µM)", "biofilm OD600": "0.156 ± 0.0037"}
{"smiles": "CC(C)(C)NC(=O)[C@@H]1CN(Cc2cccnc2)CCN1C[C@@H](O)C[C@@H](Cc1ccccc1)C(=O)N[C@H]1c2ccccc2C[C@H]1O", "note": "[indinavir] + C[C@@H]1[C@H](O)[C@@H](C)/C=C/C=C/C=C/C=C/C=C/C=C/C=C/[C@H](O[C@@H]2O[C@H](C)[C@@H](O)[C@H](N)[C@@H]2O)C[C@@H]2O[C@](O)(C[C@@H](O)C[C@@H](O)[C@H](O)CC[C@@H](O)C[C@@H](O)CC(=O)O[C@H]1C)C[C@H](O)[C@H]2C(=O)O [amphotericin B] (first compound 12.5 µM)", "biofilm OD600": "0.228 ± 0.0076"}
{"smiles": "CO[C@@H]1[C@H](OC(=O)/C=C/C=C/C=C/C=C/C(=O)O)CC[C@]2(CO2)[C@H]1[C@@]1(C)O[C@@H]1CC=C(C)C", "note": "[Fumagillin] + OC(Cn1cncn1)(Cn1cncn1)c1ccc(F)cc1F [fluconazole] (first compound 12.5 µM)", "biofilm OD600": "0.117 ± 0.0056"}
{"smiles": "CNC(=O)[C@H](Cc1c[nH]c2ccccc12)NC(=O)[C@@H](CC(=O)NO)CC(C)C", "note": "+ CC[C@H](C)C[C@H](C)CCCCCCCCC(=O)N[C@H]1C[C@@H](O)[C@@H](NCCN)NC(=O)[C@@H]2[C@@H](O)CCN2C(=O)[C@H]([C@H](O)CCN)NC(=O)[C@H]([C@H](O)[C@@H](O)c2ccc(O)cc2)NC(=O)[C@@H]2C[C@@H](O)CN2C(=O)[C@H]([C@@H](C)O)NC1=O [caspofungin] (first compound 12.5 µM)", "biofilm OD600": "0.187 ± 0.0076"}
{"smiles": "C[C@]1(Cn2ccnn2)[C@H](C(=O)O)N2C(=O)C[C@H]2S1(=O)=O", "note": "[Tazobactam] + OC(Cn1cncn1)(Cn1cncn1)c1ccc(F)cc1F [fluconazole] (first compound 12.5 µM)", "biofilm OD600": "0.12 ± 0.0072"}
{"smiles": "O=C(O[C@@H]1Cc2c(O)cc(O)cc2O[C@@H]1c1cc(O)c(O)c(O)c1)c1cc(O)c(O)c(O)c1", "note": "[Epigallocatechin gallate] + OC(Cn1cncn1)(Cn1cncn1)c1ccc(F)cc1F [fluconazole] (first compound 12.5 µM)", "biofilm OD600": "0.164 ± 0.01"}
{"smiles": "CC[C@H](C)[C@H](N)C(=O)N1CCSC1", "note": "[P32/98 hemifumarate salt] + C[C@@H]1[C@H](O)[C@@H](C)/C=C/C=C/C=C/C=C/C=C/C=C/C=C/[C@H](O[C@@H]2O[C@H](C)[C@@H](O)[C@H](N)[C@@H]2O)C[C@@H]2O[C@](O)(C[C@@H](O)C[C@@H](O)[C@H](O)CC[C@@H](O)C[C@@H](O)CC(=O)O[C@H]1C)C[C@H](O)[C@H]2C(=O)O [amphotericin B] (first compound 12.5 µM)", "biofilm OD600": "0.181 ± 0.0051"}
{"smiles": "CC(C)CC(=O)N[C@H](C(=O)N[C@H](C(=O)N[C@@H](CC(C)C)[C@@H](O)CC(=O)N[C@@H](C)C(=O)N[C@@H](CC(C)C)[C@@H](O)CC(=O)O)C(C)C)C(C)C", "note": "[Pepstatin A] + C[C@@H]1[C@H](O)[C@@H](C)/C=C/C=C/C=C/C=C/C=C/C=C/C=C/[C@H](O[C@@H]2O[C@H](C)[C@@H](O)[C@H](N)[C@@H]2O)C[C@@H]2O[C@](O)(C[C@@H](O)C[C@@H](O)[C@H](O)CC[C@@H](O)C[C@@H](O)CC(=O)O[C@H]1C)C[C@H](O)[C@H]2C(=O)O [amphotericin B] (first compound 12.5 µM)", "biofilm OD600": "0.199 ± 0.011"}
